# Measurements from PubChem BioAssay (NCI).
# The panel holds about 83,000 compounds, 20% with a hit somewhere; the sample as a whole holds those more often.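 Cells were grown in 96-well plates and exposed to the test compound at a single concentration for 48 hours; results are reported as percent growth, with values below 10 considered active.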 The source made the active and inactive calls.
# Test system: A498 renal
# Assay: NCI-60 one-dose screen, 48 h (100 = growth as untreated, 0 = no growth, -100 = all killed)
# Details: 10 µM
row,Structure (SMILES),growth
1,CCCCCCCNc1nc(C=O)ncc1-c1ccc(C(F)(F)F)cc1,86.2% (inactive)
2,CCCCCCN1CCN(Cc2ccc(N(CC)CC)cc2)C(=O)C1=O,-4.48% (active)
3,O=C(Nc1cccc(-n2cc(-c3ccncc3)c(-c3ccc(O)c(Cl)c3)n2)c1)Nc1ccc(Cl)c(Cl)c1,23.2% (inactive)
4,S=C1SCC(c2ccccc2)S1 (centres undefined),102% (inactive)
5,COc1cccc(C(=O)Nc2ccc(CN3CCc4nc5cc(OC)c(OC)cc5cc43)cc2)c1,20.5% (inactive)
6,COc1ccc(-c2nn(-c3cccc(NC(=O)c4cc(C(F)(F)F)cc(C(F)(F)F)c4)c3)cc2-c2ccncc2)cc1Cl,39.7% (inactive)
7,O=C(Nc1ccccc1)Nc1cccc(-n2cc(-c3ccncc3)c(-c3ccc(O)c(Cl)c3)n2)c1,82.5% (inactive)
8,N#CCCN1C/C(=C/c2ccc(Cl)cc2)C(=O)/C(=C/c2ccc(Cl)cc2)C1,-68.4% (active)
9,COc1ccc(-c2nn(-c3cccc(NC(=O)c4cccc(C(F)(F)F)c4)c3)cc2-c2ccncc2)cc1Cl,-11.9% (active)
10,COc1ccc([N+](=O)[O-])c(C(=O)O)c1,85.6% (inactive)
11,CN(C)CCN=c1nc2c(c(N)n1-c1ccccc1)c(=S)n(-c1ccccc1)c(=S)n2-c1ccccc1,40.3% (inactive)
12,O=C(Nc1cccc(-n2cc(-c3ccncc3)c(-c3ccc(O)c(Cl)c3)n2)c1)c1cccc(C(F)(F)F)c1,57.7% (inactive)
13,COc1cccc(NC(=O)c2sc3nc4c(cc3c2N)C(O)CCC4)c1 (centres undefined),-7.35% (active)
14,O=S(=O)(NCCCNc1nccc(-c2c(-c3ccc(F)cc3)nc3sccn23)n1)c1ccc2ccccc2c1,62.4% (inactive)
15,COc1ccc(-c2nn(-c3cccc(NC(=O)Nc4cccc(C(F)(F)F)c4)c3)cc2-c2ccncc2)cc1Cl,0.293% (active)
16,COc1ccc(-c2nn(-c3cccc(NC(=O)c4ccc(Cl)c(Cl)c4)c3)cc2-c2ccncc2)cc1Cl,54.7% (inactive)
17,Cc1c(Cl)cccc1NC(=O)c1sc2nc3c(cc2c1N)C(=O)CCC3,-19% (active)
18,COc1cc(/C=C/C(=O)c2ccc(Cl)cc2)ccc1OS(=O)(=O)c1ccc(C)cc1,86.3% (inactive)
19,O=C(N/N=C/c1cc2ccccc2c2ccccc12)c1cc(O)c(O)c(O)c1,106% (inactive)
20,COc1ccc(-c2nn(-c3cccc(NC(=O)c4ccc(N5CCOCC5)c(C(F)(F)F)c4)c3)cc2-c2ccncc2)cc1Cl,60% (inactive)

row,Structure (SMILES),growth
1,COc1ccc(-c2cc(/C=C/C(=O)c3cc(OC)c(OC)c(OC)c3)[nH]n2)cc1OC,-2.03% (active)
2,CC1=C(N2CCOCC2)C(N2CCOCC2)=C(C)C(=O)C1=O,88.6% (inactive)
3,Cc1ccc(C)c(C(O)(c2cc(C)ccc2C)C2(O)CCCCC2)c1,94.5% (inactive)
4,COc1ccc(-c2nn(-c3cccc(NC(=O)c4ccc5c(c4)OCCO5)c3)cc2-c2ccncc2)cc1Cl,-19.3% (active)
5,Cc1ncc(-c2ccoc2)c(NC2CCCCCC2)n1,105% (inactive)
6,O=S(=O)(NCCNc1nccc(-c2c(-c3ccc(F)cc3)nc3sccn23)n1)c1ccc2ccccc2c1,79.5% (inactive)
7,COc1ccc2c(c1)nc(N)c1c3cccnc3cn21,-9.56% (active)
8,O=C(Nc1cccc(-n2cc(-c3ccncc3)c(-c3ccc(O)c(Cl)c3)n2)c1)c1ccc(Cl)c(Cl)c1,74.6% (inactive)
9,CCN1CCCC1CNC(=O)c1ncc(-c2ccc(C(F)(F)F)cc2)c(NC2CCCCCC2)n1 (centres undefined),58.3% (inactive)
10,Clc1ccc(-c2cn(-c3ccccc3)c(-c3ccccc3)n2)c(Cl)c1,-28.3% (active)
11,CCCCCCCCCCCCCCCC(=O)OC1[C@@H](OC(=O)CCCCCCCCCCCCCCC)[C@@H](C(=O)N[C@@H](CCCCN)C(=O)OC)O[C@H]1n1cnc2c(=O)[nH]c(NC(=O)C(C)C)nc21 (some centres undefined),98.1% (inactive)
12,O=c1oc2cc(OS(=O)(=O)c3ccccc3)ccc2c2c1CCCCC2,48.9% (inactive)
13,O=C1Nc2ccccc2C1=NC1CCCCC1,109% (inactive)
14,O=C(Nc1cccc(-n2cc(-c3ccncc3)c(-c3ccc(O)c(Cl)c3)n2)c1)c1ccc(N2CCOCC2)c(C(F)(F)F)c1,71.7% (inactive)
15,O=C(Nc1ccc(OS(=O)(=O)c2ccccc2)cc1)C12CC3CC(CC(C3)C1)C2,14.4% (inactive)
16,O=C(Nc1cccc(-n2cc(-c3ccncc3)c(-c3ccc(O)c(Cl)c3)n2)c1)c1cc(C(F)(F)F)cc(C(F)(F)F)c1,57.2% (inactive)
17,CCCC#CCN(CC)CC,105% (inactive)
18,Cc1ccc(S(=O)(=O)OCCN(CCOS(=O)(=O)c2ccc(C)cc2)c2c[nH]c(=O)[nH]c2=O)cc1,117% (inactive)
19,CCOC(=O)C(NC(=O)C(Cl)Cl)C(O)c1ccccc1 (centres undefined),99.2% (inactive)
